CHT block: inhibitors of human choline transporter CHT. High affinity choline transporter 1 (Homo sapiens), Q9GZV3. AID 488975, 2010. hit rate 0.86% among 310,000. B-score at 10 µM. CHT-expressing cells, membrane potential dye, choline response; hits give low values;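 active = B-score over 3 SD under the library average, and starting fluorescence ratio not unusually high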;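 also: choline stimulus applied at its EC90 after an EC20 pre-addition; B-score computed on integrated fluorescence ratio after choline addition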
CHT PAM: CHT positive allosteric modulators, primary screen, cell-based, membrane potential dye, choline EC20 | High affinity choline transporter 1 (Homo sapiens), Q9GZV3 | CHT-expressing cells; hits give high values; LV-AA mutant CHT in HEK293 cells | B-score at 10 µM | hit rate 0.49% among 310,000;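 active = initial fluorescence not abnormally high and integrated response B-score, plate-corrected, over 3 SD above library mean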
Kir21 inh: inhibitors of mouse Kir2.1 inward-rectifier potassium channel. HEK293-Kir2.1, FluxOR thallium flux fluorescence; hits give low values. Inward rectifier potassium channel 2 (Mus musculus), P35561. B-score at 10 µM. hit rate 0.85% among 310,000;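 active = fluorescence ratio B-score at or below minus 3 SD of library scores, with starting-brightness B-score within 2 SD, cut at about -4.2 in these data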;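 also: channel flux triggered by added potassium and thallium sulfate stimulus; B-score of peak minus minimum fluorescence over baseline after thallium stimulus; more negative B-score means stronger Kir2.1 block with less thallium influx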
Target sequence (P35561 whole entry, looked up): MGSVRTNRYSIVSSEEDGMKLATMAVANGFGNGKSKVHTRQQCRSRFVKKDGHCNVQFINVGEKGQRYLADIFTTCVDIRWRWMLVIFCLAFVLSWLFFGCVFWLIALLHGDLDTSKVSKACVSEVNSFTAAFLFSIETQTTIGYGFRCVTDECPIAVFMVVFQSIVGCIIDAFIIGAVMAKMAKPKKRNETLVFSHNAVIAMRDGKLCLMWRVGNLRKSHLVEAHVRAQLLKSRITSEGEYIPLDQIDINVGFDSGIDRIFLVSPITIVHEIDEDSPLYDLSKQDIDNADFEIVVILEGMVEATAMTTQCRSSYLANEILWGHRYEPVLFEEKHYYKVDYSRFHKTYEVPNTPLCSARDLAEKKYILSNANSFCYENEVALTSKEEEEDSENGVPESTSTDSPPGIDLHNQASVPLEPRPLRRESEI
GPR7 antag: GPR7 receptor antagonists, primary screen, cell-based, fluorescence, single concentration; GPR7-expressing cells, fluorescence antagonist assay; Neuropeptides B/W receptor type 1 (Homo sapiens), P48145; hit rate 1.1% among 290,000; AID 1861, 2009; inhibition, % at 4.4 µM; in the data active = inhibition above about 16%, passing the limit was not always enough;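 also: cells stimulated with the agonist NPW; 0% = agonist with vehicle and 100% = vehicle without agonist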
ANO1 activ: TMEM16A chloride channel activators or potentiators, primary screen, cell-based, HTS. hit rate 0.3% among 340,000. Anoctamin-1 (Mus musculus), Q8BHY3. AID 623877, 2012. B-score at 10 µM. HEK293 TMEM16A/YFP-H148Q/I152L, iodide quench fluorescence; hits give low values;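 active = fluorescence-ratio B-score plate-corrected deviation score at least 3 library SD below zero, with starting fluorescence score within 5 deviations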;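 also: channel opened by trigger with iodide after compound preincubation; score built on the fluorescence ratio of max minus min over baseline; more negative score means more quench and so TMEM16A activation or potentiation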
ANO1 block: TMEM16A chloride channel inhibitors, primary screen, cell-based, HTS | Anoctamin-1 (Mus musculus), Q8BHY3 | HEK293 TMEM16A/YFP iodide influx fluorescence, ionomycin | normalized B-score (activity score, 25-100; higher = stronger inhibition) at 10 µM | hit rate 1.2% among 310,000;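 active = ratio plate-corrected score three or more library SD toward inhibition, starting fluorescence score within five deviations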;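 also: score derived from kinetic fluorescence span divided by baseline fluorescence per well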
TMEM16A reconf: TMEM16A chloride channel inhibitors, confirmation, cell-based, re-confirmation. hit rate 39% among 2,300. HEK293 TMEM16A/YFP-H148Q, iodide quench fluorescence; ionomycin added to raise cell calcium. inhibition, % at 10 µM. AID 652189, 2013. shares compounds with ANO1 block;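 active = mean duplicate percent inhibition, scaled so buffer wells are 0 and the reference blocker 100, over three buffer SD above buffer mean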
TMEM16A Ca cntr: calcium mobilization in TMEM16A/YFP HEK293 cells, confirmation, counter-screen for TMEM16A inhibitor project | shares compounds with ANO1 block | AID 652231, 2013 | Fluo4 calcium mobilization | hit rate 2% among 2,300 | calcium response (% of ionomycin), % at 10 µM;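 active = duplicate-averaged calcium signal over 20% of the ionomycin maximum, relative to buffer baseline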;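 also: each well's signal is peak minus trough fluorescence divided by its pre-addition baseline; 0% = buffer wells and 100% = ionomycin wells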
YFP-HEK293 quench: iodide YFP quench changes in parental YFP-HEK293, counter-screen for TMEM16A inhibitor project, cell-based; shares compounds with ANO1 block; ionomycin; YFP ratio F(max-min)/F0 at 10 µM; 2,300 tested, under 10 active;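 active = yellow fluorescent protein signal ratio exceeding the buffer control mean by over 5 SD of those controls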;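 also: ratio is mean of duplicate wells from kinetic YFP trace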
ClC-1 rat inh: ClC-1 chloride channel inhibition, selectivity assay for TMEM16A inhibitor project, cell-based, voltage-dependent ClC-1. CHO ClC-1-YFP, iodide influx fluorescence quench; iodide control reads 0, buffer control 100. ratio percent, % at 10 µM. shares compounds with ANO1 block. 2,300 tested, under 10 active. AID 652236, 2013;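 active = duplicate-mean ratio percent above the mean of iodide-only control wells, which defines zero, plus 5 of their SD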;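 also: higher percent means stronger block of ClC-1 iodide influx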
The depositor's hits bear a star. This is a sample that favours compounds with a hit; in the whole collection about 3.7% have one here.

What do the screens show for `C=CCn1c(-c2sc3nc(C)cc(C)c3c2N)n[nH]c1=S`?
CHT block: inactive; CHT PAM: inactive; Kir21 inh: 2.09; GPR7 antag: -16.5; ANO1 activ: inactive; ANO1 block: inactive

Results for C[C@@]12C(=O)N(CC3CCCO3)CC(=O)N1[C@H]1c3cc(Cl)ccc3OC[C@@H]1[C@@H]2c1ccccc1 (stereo partly specified) ?
ANO1 activ: inactive

How did CCCCCCNc1cc2n(c(=O)n1)CCc1cc(OC)c(OC)cc1-2 do in these assays?
CHT block: inactive; CHT PAM: inactive; GPR7 antag: -8.8; ANO1 activ: inactive; ANO1 block: inactive; TMEM16A reconf: inactive; TMEM16A Ca cntr: inactive; YFP-HEK293 quench: -1.03; ClC-1 rat inh: -12.5

What do the screens show for `CC(C)[C@H](NC(N)=O)C(=O)NCCc1ccc(Cl)cc1Cl`?
CHT block: inactive; CHT PAM: inactive; Kir21 inh: -0.32; GPR7 antag: -2.5; ANO1 activ: inactive; ANO1 block: inactive

Results for Cc1cccc(OCCCSc2nc3ccccc3[nH]2)c1 ?
CHT block: inactive; CHT PAM: inactive; Kir21 inh: -3.1; GPR7 antag: -5.0; ANO1 activ: inactive; ANO1 block: 100*; TMEM16A reconf: 17.0%*; TMEM16A Ca cntr: inactive; YFP-HEK293 quench: -1.12; ClC-1 rat inh: -8.5

How did Cc1noc(C)c1COC(=O)C1CCN(S(=O)(=O)c2ccc(F)cc2)CC1 do in these assays?
ANO1 activ: inactive

Results for CCn1c(SCC(=O)NNC(=O)c2ccc(OC)cc2)nnc1C1CC1 ?
CHT block: inactive; CHT PAM: inactive; Kir21 inh: -0.72; GPR7 antag: 4.6; ANO1 activ: inactive; ANO1 block: inactive

What do the screens show for `CCN(CC)CCNC(=O)COc1ccc(OC)cc1`?
CHT block: inactive; CHT PAM: inactive; Kir21 inh: 0.04; GPR7 antag: -12.5; ANO1 activ: inactive; ANO1 block: inactive

How did CCn1cc(C(=O)NCCCOC)c(=O)c2cc(S(=O)(=O)N(C)C3CCCCC3)ccc21 do in these assays?
CHT block: inactive; CHT PAM: inactive; Kir21 inh: 0.02; GPR7 antag: -0.7; ANO1 activ: inactive; ANO1 block: inactive

What do the screens show for `Clc1ccc(OCc2nnc(SCc3nc4ccccc4[nH]3)n2Cc2ccco2)cc1`?
CHT block: inactive; CHT PAM: inactive; Kir21 inh: -1.62; GPR7 antag: 9.1; ANO1 activ: inactive; ANO1 block: 25*; TMEM16A reconf: inactive; TMEM16A Ca cntr: inactive; YFP-HEK293 quench: -1.14; ClC-1 rat inh: -18.0

What do the screens show for `O=C(Oc1ccccc1)c1ccccc1OS(=O)(=O)c1ccccc1`?
CHT block: inactive; CHT PAM: inactive; Kir21 inh: 2.04; GPR7 antag: -6.0; ANO1 activ: inactive; ANO1 block: 100*; TMEM16A reconf: inactive; TMEM16A Ca cntr: inactive; YFP-HEK293 quench: -1.43; ClC-1 rat inh: -2.5

Results for O=C(Cc1ccc(Cl)cc1)Nc1ccncc1 ?
CHT block: inactive; CHT PAM: inactive; Kir21 inh: -0.53; GPR7 antag: -1.6; ANO1 activ: inactive; ANO1 block: 25*; TMEM16A reconf: inactive; TMEM16A Ca cntr: inactive; YFP-HEK293 quench: -0.841; ClC-1 rat inh: -14.5

Results for O=C(Nc1cccc(S(=O)(=O)c2cccc(NC(=O)c3ccco3)c2)c1)c1ccco1 ?
CHT block: inactive; CHT PAM: inactive; Kir21 inh: -1.84; GPR7 antag: -12.7; ANO1 activ: inactive; ANO1 block: 25*; TMEM16A reconf: 20.5%*; TMEM16A Ca cntr: inactive; YFP-HEK293 quench: -0.907; ClC-1 rat inh: -13.5

How did COc1ccccc1NC(=O)C(C)OC(=O)C1CCC(C(C)(C)C)CC1 (stereo unspecified) do in these assays?
CHT block: inactive; CHT PAM: inactive; Kir21 inh: -2.63; ANO1 activ: inactive; ANO1 block: 100*; TMEM16A reconf: inactive; TMEM16A Ca cntr: inactive; YFP-HEK293 quench: -0.926; ClC-1 rat inh: -4.0

Results for Cc1nc(NCCc2ccccc2)c2oc3ccccc3c2n1 ?
CHT block: inactive; CHT PAM: 6.26*; Kir21 inh: -0.17; GPR7 antag: -5.2; ANO1 activ: inactive; ANO1 block: 25*; TMEM16A reconf: inactive; TMEM16A Ca cntr: inactive; YFP-HEK293 quench: -1.01; ClC-1 rat inh: -23.5

How did O=C(OCc1ccccc1Cl)c1ccccc1C(=O)c1ccccc1 do in these assays?
CHT block: inactive; CHT PAM: inactive; Kir21 inh: -1.57; GPR7 antag: -21.8; ANO1 activ: inactive; ANO1 block: 100*; TMEM16A reconf: inactive; TMEM16A Ca cntr: inactive; YFP-HEK293 quench: -0.915; ClC-1 rat inh: -17.5

What do the screens show for `CC(C)n1c(-c2ccc(C(C)(C)C)cc2)n[nH]c1=S`?
CHT block: inactive; CHT PAM: inactive; Kir21 inh: 0.87; GPR7 antag: -9.2; ANO1 activ: inactive; ANO1 block: 100*; TMEM16A reconf: inactive; TMEM16A Ca cntr: inactive; YFP-HEK293 quench: -1.08; ClC-1 rat inh: -13.0

What do the screens show for `O=C(NC1CCCCCCC1O)c1ccccc1` (stereo unspecified)?
ANO1 activ: inactive

Screening data (PubChem)
